The values below come from PubChem BioAssay.

Assay [1] relates to Plasmodium falciparum Sir2 (PF13_0152, Sir2A). The assay can be described thus: pfSir2 binders on small-molecule microarrays, primary screen, biochemical, small-molecule microarray, 635 nm fluorescence (AID 1098).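 Further: score merges spot fluorescence intensity with its signal-to-noise ratio.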 To be noted: small-molecule microarray binding, fluorescence 635 nm; higher = more signal.
A short description of assay [2]: small-molecule microarray binders of probe aDKK1, primary screen, biochemical, biotinylated probe, 635/667 nm fluorescence (AID 1099).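 Further: score merges 667nm spot fluorescence with signal to noise across triplicate slides.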 To be noted: higher = more signal.
Assay [3] can be described thus: small-molecule microarray binders of probe aCHRDL2, primary screen, biochemical, biotinylated probe, 635/667 nm fluorescence (AID 1100). The note with it: higher = more signal.
Assay [4] in a line: splicing luciferase reporter signal modulators, primary screen, spliceosome inhibition project, cell-based, HEK293, splice +/- reporter (AID 1101).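 Further: HEK293 cells carrying a splicing-competent luciferase reporter gene; test concentration not given here.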 To be noted: luminescence, 24 h, higher = more signal, called active from +8 up or from −8 down. (A reporter such as luciferase makes a cellular process visible.)
In assay [5] the target is Fibroblast growth factor 10 (Homo sapiens) (UniProt O15520). As to the kind of experiment: FGF10 binders on small-molecule microarrays, primary screen, biochemical, small-molecule microarray, 635 nm fluorescence (AID 1102). To be noted: FGF10 binding, fluorescence 635 nm, higher = more signal.
In assay [6] the test system is glycogen synthase kinase-3 (GSK3A per assay name; protocol says GSK3B). As to the kind of experiment: GSK3 binders on small-molecule microarrays, primary screen, biochemical, small-molecule microarray, 635 nm fluorescence, GSK3A (AID 1103). Further: the record names both GSK3A and GSK3B. To be noted: small-molecule microarray binding, fluorescence 635 nm; higher = more signal.
For assay [7], the target named is Epidermal growth factor receptor (Homo sapiens) (UniProt P00533). As to the kind of experiment: EGFR binders on small-molecule microarrays, primary screen, biochemical, small-molecule microarray, 635 nm fluorescence (AID 1104).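 Further: score merges 667 nm emission intensity with spot signal to noise over triplicate slides.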 To be noted: EGFR binding, higher = more signal.
Assay [8] concerns the target Follistatin-related protein 3 (Homo sapiens) (UniProt O95633). As to the kind of experiment: FSTL3 binders on small-molecule microarrays, primary screen, biochemical, small-molecule microarray, 635 nm fluorescence (AID 1105).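 Further: score merges emission near 667 nm and signal to noise per printed spot across three slides.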 To be noted: FSTL3 binding, higher = more signal.
Assay [9] deals with Dickkopf-related protein 1 (Homo sapiens) (UniProt O94907). As to the kind of experiment: DKK1 binders on small-molecule microarrays, primary screen, biochemical, small-molecule microarray, 635 nm fluorescence scan (AID 1106).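 Further: score merges emission near 667 nm with signal to noise over three replicate slides.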 The note with it: DKK1 binding, higher = more signal.
Assay [10] deals with Inhibin beta A chain (activin A). As to the kind of experiment: INHBA (activin A) binders on microarrays, primary screen, biochemical, small-molecule microarray, 635 nm fluorescence scan (AID 1107).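 Further: mouse activin A protein probed at 4.33 µg/mL on printed slides; score merges bound-protein fluorescence near 667 nm with spot signal-to-noise.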 To be noted: small-molecule microarray binding, higher = more signal.
In assay [11] the test system is Human papillomavirus type 1a protein E7 (residues 44-93). The assay can be described thus: HPV1a E7 fragment binders on microarrays, primary screen, biochemical, small-molecule microarray, residues 44-93, 635 nm fluorescence (AID 1108).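 Further: E7 fragment applied at 1 µg/mL in TBST for 1 h at 4 C; score combines spot fluorescence with its signal to noise ratio.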 To be noted: small-molecule microarray binding, fluorescence 635 nm; higher = more signal.
Assay [12] is described as follows: modulators of HCV replicon luciferase signal, primary screen, HCV replication inhibitor project, Huh7 cells, luciferase reporter (AID 1109).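 Further: huh7 hepatoma cells harbouring a luciferase neomycin HCV replicon reporter; luciferase luminescence as measure of HCV replicon replication; test concentration not given here.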 The note with it: 48 h, higher = more signal.
In assay [13] the target is Left-right determination factor 2 (Homo sapiens) (UniProt O00292). As to the kind of experiment: LEFTY2 binders on small-molecule microarrays, primary screen, biochemical, small-molecule microarray, 635 nm fluorescence scan (AID 1110). The note with it: LEFTY2 binding, higher = more signal.
Assay [14] has as its target Calmodulin-1 (Homo sapiens) (UniProt P0DP23). As to the kind of experiment: CALM1 binders on microarrays, EGTA buffer, profiling panel, biochemical, small-molecule microarray, Cy5-labelled CALM1 (AID 1111).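 Further: labelled calmodulin applied in Tris saline Tween buffer holding calcium plus EGTA and DTT.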 The note with it: Cy5-CALM1 binding fluorescence, higher = more signal.
Assay [15] shares this target. As to the kind of experiment: calcium-bound CALM1 binders on microarrays, profiling panel, artefact control for SMM control-protein annotation, biochemical, small-molecule microarray, Cy5-labelled CALM1, plus calcium (AID 1112).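 Further: score merges spot fluorescence with signal to noise from triplicate slides.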 The note with it: Cy5-CALM1 binding fluorescence, higher = more signal.
Assay [16] is described as follows: small-molecule microarray binders of probe aWnt5a, primary screen, biochemical, biotinylated probe, 635/667 nm fluorescence (AID 1113).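 Further: score merges 667 nm fluorescence intensity with signal-to-noise per printed feature.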 The note with it: higher = more signal.
Assay [17] can be described thus: small-molecule microarray binders of probe aShh, primary screen, biochemical, biotinylated probe, 635/667 nm fluorescence (AID 1114).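 Further: probe is biotin-labelled aShh protein from a stem cell growth factor screen; measures binding of labelled protein to compounds printed on the slide; score merges feature fluorescence at 667 nm with signal-to-noise.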 To be noted: higher = more signal.
Assay [18] can be described thus: small-molecule microarray binders of probe aNog, primary screen, biochemical, biotinylated probe, 635/667 nm fluorescence (AID 1115).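 Further: probe is biotinylated aNog protein used at 0.15 µg/mL for 1 h at 4 C; z-score combines 667 nm fluorescence of each spot with its signal to noise.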 To be noted: higher = more signal.
The target in assay [19] is Torsin-1A-interacting protein 1 (Homo sapiens) (UniProt Q5JTV8). As to the kind of experiment: LAP1 binders from COS7 cell lysate, primary screen, small-molecule microarray, 635/667 nm fluorescence (AID 1116). The note with it: COS7-hLAP1 lysate binding, 635 nm fluorescence, higher = more signal.
Assay [20] has as its target Alpha-bungarotoxin (Bungarus multicinctus) (UniProt P60615). The assay can be described thus: alpha-bungarotoxin binders on microarray, profiling panel, artefact control for SMM control protein annotation, biochemical, small-molecule microarray, Alexa647 label, 635/667 nm fluorescence (AID 1117). The note with it: alpha-BTX-A647 binding fluorescence, higher = more signal.

Activity calls are given as the source filed them.

Epidermal growth factor receptor (Homo sapiens), sequence (P00533 whole entry, looked up): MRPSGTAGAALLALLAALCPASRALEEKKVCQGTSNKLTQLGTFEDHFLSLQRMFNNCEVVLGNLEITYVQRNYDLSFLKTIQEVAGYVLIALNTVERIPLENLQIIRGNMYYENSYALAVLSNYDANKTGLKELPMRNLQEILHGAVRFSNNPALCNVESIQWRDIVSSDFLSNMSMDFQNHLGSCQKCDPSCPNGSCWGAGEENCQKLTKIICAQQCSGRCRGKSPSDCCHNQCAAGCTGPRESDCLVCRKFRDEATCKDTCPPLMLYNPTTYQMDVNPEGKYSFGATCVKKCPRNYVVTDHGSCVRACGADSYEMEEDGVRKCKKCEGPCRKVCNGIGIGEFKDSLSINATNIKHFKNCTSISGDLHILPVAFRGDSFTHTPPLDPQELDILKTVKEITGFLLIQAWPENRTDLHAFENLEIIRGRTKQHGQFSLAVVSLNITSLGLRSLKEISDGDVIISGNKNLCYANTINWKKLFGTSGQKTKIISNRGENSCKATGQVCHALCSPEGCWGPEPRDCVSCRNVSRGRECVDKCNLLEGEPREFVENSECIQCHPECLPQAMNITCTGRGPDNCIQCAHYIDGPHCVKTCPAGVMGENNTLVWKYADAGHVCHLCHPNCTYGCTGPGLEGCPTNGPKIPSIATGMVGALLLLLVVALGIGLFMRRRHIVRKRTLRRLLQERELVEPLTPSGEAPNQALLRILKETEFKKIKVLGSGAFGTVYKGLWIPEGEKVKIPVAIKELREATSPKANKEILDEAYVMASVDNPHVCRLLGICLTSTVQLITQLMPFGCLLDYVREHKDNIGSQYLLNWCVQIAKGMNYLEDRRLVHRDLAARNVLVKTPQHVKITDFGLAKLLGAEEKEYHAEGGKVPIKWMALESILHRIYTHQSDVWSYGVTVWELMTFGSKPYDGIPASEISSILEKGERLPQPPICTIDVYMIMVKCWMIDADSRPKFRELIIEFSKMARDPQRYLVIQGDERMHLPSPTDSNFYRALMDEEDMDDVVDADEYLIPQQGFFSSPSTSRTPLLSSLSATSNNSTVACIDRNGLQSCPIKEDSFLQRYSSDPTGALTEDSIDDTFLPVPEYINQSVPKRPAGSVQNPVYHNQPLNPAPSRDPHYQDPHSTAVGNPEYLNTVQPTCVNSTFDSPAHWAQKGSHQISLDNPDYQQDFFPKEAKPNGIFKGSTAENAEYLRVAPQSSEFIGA
Dickkopf-related protein 1 (Homo sapiens), sequence (O94907 whole entry, looked up): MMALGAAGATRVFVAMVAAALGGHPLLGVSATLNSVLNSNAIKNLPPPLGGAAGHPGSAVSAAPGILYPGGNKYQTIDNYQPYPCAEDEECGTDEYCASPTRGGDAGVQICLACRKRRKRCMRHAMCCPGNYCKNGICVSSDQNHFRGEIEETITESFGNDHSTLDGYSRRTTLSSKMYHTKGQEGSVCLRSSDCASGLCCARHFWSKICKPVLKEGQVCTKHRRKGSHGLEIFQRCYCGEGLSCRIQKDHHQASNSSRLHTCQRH
Left-right determination factor 2 (Homo sapiens), sequence (O00292 whole entry, looked up): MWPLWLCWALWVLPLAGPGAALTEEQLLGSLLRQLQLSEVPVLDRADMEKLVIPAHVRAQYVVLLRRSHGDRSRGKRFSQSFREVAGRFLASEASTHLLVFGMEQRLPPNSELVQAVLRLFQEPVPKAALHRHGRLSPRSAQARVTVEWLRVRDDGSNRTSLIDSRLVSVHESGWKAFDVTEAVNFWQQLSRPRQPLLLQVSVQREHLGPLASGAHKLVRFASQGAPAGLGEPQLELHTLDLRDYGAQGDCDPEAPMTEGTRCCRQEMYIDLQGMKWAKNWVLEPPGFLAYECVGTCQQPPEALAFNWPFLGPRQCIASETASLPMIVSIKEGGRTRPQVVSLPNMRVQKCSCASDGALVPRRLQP
Fibroblast growth factor 10 (Homo sapiens), sequence (O15520 whole entry, looked up): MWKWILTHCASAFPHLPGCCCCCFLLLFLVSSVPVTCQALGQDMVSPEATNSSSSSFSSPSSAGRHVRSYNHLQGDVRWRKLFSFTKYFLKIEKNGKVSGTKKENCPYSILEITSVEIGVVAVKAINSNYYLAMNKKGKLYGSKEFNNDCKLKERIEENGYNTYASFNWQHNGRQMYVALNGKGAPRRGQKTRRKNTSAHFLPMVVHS
Follistatin-related protein 3 (Homo sapiens), sequence (O95633 whole entry, looked up): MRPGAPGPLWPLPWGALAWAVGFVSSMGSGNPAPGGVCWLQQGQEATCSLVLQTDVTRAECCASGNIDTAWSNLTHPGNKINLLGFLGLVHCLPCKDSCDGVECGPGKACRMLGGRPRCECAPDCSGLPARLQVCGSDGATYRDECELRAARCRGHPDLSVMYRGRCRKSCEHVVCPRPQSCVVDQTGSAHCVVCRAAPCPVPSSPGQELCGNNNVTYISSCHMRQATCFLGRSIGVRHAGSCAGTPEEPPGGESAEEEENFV
Torsin-1A-interacting protein 1 (Homo sapiens), sequence (Q5JTV8 whole entry, looked up): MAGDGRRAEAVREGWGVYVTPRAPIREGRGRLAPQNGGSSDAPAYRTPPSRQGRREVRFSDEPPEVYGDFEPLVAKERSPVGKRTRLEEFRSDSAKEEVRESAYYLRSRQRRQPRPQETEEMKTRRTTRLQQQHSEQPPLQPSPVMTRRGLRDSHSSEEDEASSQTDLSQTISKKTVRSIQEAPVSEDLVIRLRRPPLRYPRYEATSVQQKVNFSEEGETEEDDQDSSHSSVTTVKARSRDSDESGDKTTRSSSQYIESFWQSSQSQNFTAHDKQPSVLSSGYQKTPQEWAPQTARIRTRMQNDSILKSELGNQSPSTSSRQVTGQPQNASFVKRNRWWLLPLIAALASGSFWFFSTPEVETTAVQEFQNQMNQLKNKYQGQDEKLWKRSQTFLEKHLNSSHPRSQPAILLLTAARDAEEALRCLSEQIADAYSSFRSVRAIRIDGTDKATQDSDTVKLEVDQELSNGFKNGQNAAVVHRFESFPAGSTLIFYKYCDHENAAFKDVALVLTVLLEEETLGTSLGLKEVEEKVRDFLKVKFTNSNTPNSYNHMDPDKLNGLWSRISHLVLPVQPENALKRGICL
Alpha-bungarotoxin (Bungarus multicinctus), sequence (P60615 whole entry, looked up): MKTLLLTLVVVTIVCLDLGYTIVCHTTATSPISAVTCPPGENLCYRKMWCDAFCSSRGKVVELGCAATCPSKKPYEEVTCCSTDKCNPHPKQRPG

As for `CCN1C(=O)[C@H]2[C@H]3[C@H](O)[C@H](O)CC(=NO[C@@H]4O[C@H](COC(C)=O)[C@@H](OC(C)=O)[C@H](OC(C)=O)[C@H]4OC(C)=O)[C@@H]3CC[C@H]2C1=O`, the composite z-score in assay [1] was 0.579; in [2] it was 0.0594; in assay [3], -0.601; in assay [5], 0.868; in assay [6], 0.612; in [7], 0.591. Moreover, the composite z-score in [8] was 1.11; in assay [9] it was 0.735; in [10] it was -0.371; in assay [11] it was 0.519; in assay [13], 0.671; in assay [14], -0.41. Further, the composite z-score is -0.564 in assay [15]; 0.0151 in [16]; 0.126 in [17]; 0.166 in assay [18]; 0.256 in assay [19]; 0.721 in assay [20]. The z-score in assay [4] is 0.5 (inactive); in assay [12], -0.835.

Consider `COC(=O)[C@@H]1CC[C@H](C)[C@@H](c2ccc(C)cc2)N1C(=O)c1ccc(C=NO[C@@H](C)c2cc(-c3c(C)cc(C)cc3C)no2)cc1`, for which the composite z-score in assay [1] was 0.321; in [2] it was -0.12; in [3] it was -0.144; in assay [5], 0.418; in assay [6], 0.738; in assay [7] it was 0.51. Besides, the composite z-score in [8] was determined as 0.242; in [9] it was 0.675; in assay [10], 0.598; in assay [11] it was 1.04; in [13], 0.45; in assay [14] it was 0.0785. The composite z-score in assay [15] is -0.37; in [16], -0.0236; in assay [17] it was -0.141; in [18], 0.0373; in assay [19] it was 0.722; in assay [20] it was 0.208. Besides, the z-score in assay [4] was -1.04 (inactive); in assay [12] it was -0.542.

For `CC(CCC(=O)OC[C@H]1O[C@H](C#Cc2ccccc2)C=C[C@@H]1Oc1ccc(C)cc1)=NO[C@@H](C)c1cc(-c2c(C)cc(C)cc2C)no1`, the composite z-score in assay [1] is 0.199; in [2], -0.293; in [3], -0.0256; in [5], -1.43; in [6], -1.48; in assay [7], -0.983. Further, the composite z-score in assay [8] is -1.27; in [9] it was -0.465; in [10], 0.486; in assay [11] it was -0.612; in assay [13], -0.547; in assay [14] it was -0.413. Further, the composite z-score was -0.262 in [15]; -0.232 in [16]; 0.0121 in assay [17]; -0.118 in [18]; 0.328 in assay [19]; 0.326 in [20]. The z-score was 0.0536 (inactive) in assay [4] and -0.824 in [12].

Take `CCOC(=O)[C@H](CC(C)C)NC(=O)CCC1CC(OC(=O)NCc2ccc3c(c2)OCO3)CC2(CCCC(COC(=O)NCCOc3ccccc3)O2)O1` (stereo not given in full): the composite z-score in [1] is 0.543; in assay [2] it was 0.0931; in assay [3], -0.537; in [5], 0.866; in [6], 0.994; in assay [7], 0.224. Further, the composite z-score is 1.22 in assay [8]; 0.826 in assay [9]; 0.267 in [10]; 1.35 in assay [11]; 0.715 in assay [13]; -0.0232 in assay [14]. The composite z-score in [15] was -0.466; in assay [16], 0.0232; in [17], -0.0289; in [18], -0.404; in assay [19] it was 0.303; in assay [20], 0.905. The z-score in assay [4] is -0.149 (inactive); in assay [12], -1.07.

`COc1ccc(OC[C@H]2CN3[C@@H](CC[C@@H](C)[C@@H]3c3ccc(Br)cc3)C(=O)O2)cc1`: the composite z-score in assay [1] was 0.233; in assay [2], -0.278; in assay [3], -0.345; in assay [5], 0.0848; in [6], 0.16; in [7], 0.204. Besides, the composite z-score in assay [8] was 0.142; in assay [9] it was 0.344; in assay [10], 0.607; in assay [11], 0.191; in [13] it was 0.579; in assay [14], -0.146. For the same compound, the composite z-score in assay [15] is -0.855; in [16], -0.176; in assay [17] it was -0.221; in [18], 0.0121; in [19] it was 0.5; in assay [20], 0.641. The z-score in assay [4] was -0.319 (inactive); in [12], -0.757.
